# Data: PubChem BioAssay AID602270 (The Scripps Research Institute Molecular Screening Center, 2012)
# This is one part of the list. Values without a mark were called inactive. No stated cut-off is given here; in the data, active means activation above about 4%; inactive means the rest.
# Test system: Methionine sulfoxide reductase A (Bos taurus)
# Test: methionine sulfoxide reductase A activation – biochemical, absorbance, bovine, HTS, confirmation (AID 602270);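 further: enzyme coupled to thioredoxin and thioredoxin reductase with NADPH; 0% = vehicle wells and 100% = reference activator wells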
# Details: purified bovine MsrA, absorbance read-out; at 10.6 µM; active compounds read high
row,Compound,activation [%]
1,C=CCn1c(SCC(=O)c2c(N)n(C)c(=O)n(C)c2=O)nc2sc(CC)cc2c1=O,-2.75
2,O=C(NCc1ccccc1)C1c2ccccc2OCC(=O)N1C1CC1 (configuration not stated),1.81
3,CSCCC1NC(=O)N(CC(=O)Nc2cccc(S(=O)(=O)N3CCCCCC3)c2)C1=O (configuration not stated),-0.9
4,COc1cccc(CNCCc2c[nH]c3ccccc23)c1OCc1ccccc1F,-2.23
5,COC(=O)CN1C(=O)C(O)=C(C(C)=O)C1c1ccc([N+](=O)[O-])cc1 (configuration not stated),-2.94
6,O=C(Cc1ccc(NC(=O)C2CCCN(C(=O)C3CCCCC3)C2)cc1)Nc1cccc(C(=O)N2CCCCC2)c1 (configuration not stated),-3.28
7,CC1=NNC(=O)C1CCC(=O)N/N=C(\C)c1ccc(Cl)cc1 (configuration not stated),-3.34
